Reference: the OligoGym collection

target: TULP4; experiment: pooled miR-30 sensor sort-seq; sequence = guide strand; details: shRNA

| Sequence | sensor-assay potency score (higher = more potent) |
| --- | --- |
| TTCTTCTGCTCGGCTGTCCAGG | -0.627 |
| TTCAAGCACACATCCACTGGGG | 0.492 |
| TTAAAGTCACTCAAAGTCCTAG | 0.213 |
| TTGAAATTTATCCTCTGTGGAG | -0.662 |
| TTGTCTTATTCAACTTCTTTGA | -0.83 |

target: TUSC2; experiment: as above; details: shRNA

| Sequence | sensor-assay potency score (higher = more potent) |
| --- | --- |
| TTCTTGGTGACGATTGTCTCCT | -0.377 |
| TCCTCATCATAGAACATAGAGC | -1.99 |
| TCATAGAACATAGAGCCGCGGC | -0.488 |
| TCATCATAGAACATAGAGCCGC | -0.771 |
| AATCAGATTCTTATGCACTCGC | 0.0606 |
| TGTCTCCTCATAGAACTCGTGA | -0.468 |
| TCTTGGTGACGATTGTCTCCTC | -0.566 |
| TCTCCTCATAGAACTCGTGAGC | -1.05 |
| AAGCTTGCTCAGCTCCTGCTGC | -0.817 |
| TTGGTGACGATTGTCTCCTCAT | 0.0125 |
| TAGAACATAGAGCCGCGGCGCG | -1.07 |
| ATTCTTATGCACTCGCCTCAGC | -1.06 |

target: TUT1; experiment: as above; details: shRNA

| Sequence | sensor-assay potency score (higher = more potent) |
| --- | --- |
| TTGGGGTCTCTGCTAGTTCCGA | -1.32 |
| TCTAGCAGTGGTGAAGCTGGAG | -0.366 |
| AAACACACTTCGAAGTCCCTGG | 0.0034 |
| TTTGGACTCGATACACCCCAGG | -0.836 |
| TAGTTCTACCAGGTGCCGGTGC | -0.799 |
| TACTGAGGGAGACATCACCGTG | -1.54 |
| TCGTAGTTCTACCAGGTGCCGG | -1.53 |
| TGACAGAACTTGACCACAGGGC | 0.248 |
| TCCTTGTCCATGACAACACTGG | -1.19 |
| TAGGAAGTACTCAGAGAGCTGA | 0.227 |
| TTCTCGCAGCTCGTAGTTCTAC | -0.83 |
| TTGTCCATGACAACACTGGCCA | -0.399 |

target: TXLNG; experiment: as above; details: shRNA

| Sequence | sensor-assay potency score (higher = more potent) |
| --- | --- |
| TTCGATGAGCTTCTTTAGCTTC | -0.258 |
| TTCTTCTTCCTCTCGTGCCTGC | -0.0706 |
| TTGCACTCTGAATCTTGCTGAC | 0.000943 |
| TTCTCTGTTATAAAGTCACTGC | -0.298 |
| TTTAGTTGTACTTCCTGCTGTT | 0.906 |
| TTCTCATTGAGCTCATTCCTTT | -0.993 |
| TTCCTTACGTTTGAACACCTTA | -0.525 |
| TAACGTCTTATTGTGACGCTGA | 0.553 |
| ATTTGCTTCTGAACACTCCTGC | 0.776 |
| TTTCTTTGTCATCTTTTCCATT | -0.923 |
| TTAAACTATTCAAAACTGCTAA | -0.454 |
